Source: PubChem
SUMO HTRF inh – inhibitors of human SUMOylation (UBC9) | AID 2006 | P63279 | HTRF SUMOylation assay, SAE1/SAE2 + UBC9, in vitro | hit rate 0.36% among 290,000 | inhibition, % at 35 µM; in the data active = inhibition above about 50%, passing the limit was not always enough; inconclusive = no clear call, values can overlap the other calls
PABP FP inh – blocks human PABP binding to poly(A) RNA | P11940 | hit rate 1% among 290,000 | inhibition, % at 35 µM | fluorescence polarization | AID 2014;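 note: calls also rest on retests at 20 µM and on dose response follow-up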
PABP1 MLLE inh – inhibitors of microRNA-mediated deadenylation, human PABP1 MLLE binding; GST-MLLE / FITC-PAM2 fluorescence polarization; inhibition, % at 20 µM; hit rate 0.36% among 360,000; AID 588489; in the data active = inhibition above about 35%, passing the limit was not always enough
ALR inh – human ALR oxidase inhibition via reduced H2O2; P55789; purified ALR, DTT oxidation, H2O2 HRP-luminol luminescence; inhibition, % (test concentration not listed); hit rate 3.8% among 290,000;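 active = mean replicate inhibition above about 79%, with every replicate also reaching it, limit read from the data; inconclusive = only one of the two criteria met; inactive = mean below limit and not every replicate reaching it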
Target sequence (P55789 whole entry, looked up): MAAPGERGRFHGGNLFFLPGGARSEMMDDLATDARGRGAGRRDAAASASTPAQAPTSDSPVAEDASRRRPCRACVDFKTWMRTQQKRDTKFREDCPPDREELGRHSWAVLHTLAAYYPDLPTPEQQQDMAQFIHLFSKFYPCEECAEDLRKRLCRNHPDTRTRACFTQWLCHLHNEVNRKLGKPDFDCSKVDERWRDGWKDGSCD
Efflux pump inh – inhibitors of Candida antifungal efflux pumps expressed in yeast. inhibition, % at 10 µM. S. cerevisiae Candida pump triplex, Nile Red efflux. hit rate 0.44% among 330,000;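 active = plate passing quality check with inhibition over a set limit, or well fluorescence over plate mean plus 4 SD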;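 note: Nile Red retained in pooled yeast measured as flow cytometry median fluorescence; higher means more Nile Red kept so more efflux inhibition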
eIF4H FP inh – inhibitors of RNA binding by human eIF4H; inhibition, % at 35 µM; hit rate 0.94% among 290,000; eIF4H fluorescence polarization binding assay; AID 2012;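 note: calls also rest on retests at 20 µM and on dose response follow-up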
Hits are given with their value; - = inactive; ? = inconclusive; . = no result shown. Only some compounds are listed: those with a hit (about 4.7% of all), similar ones and a draw of the others. Unless noted, the rule behind the calls is not given here.

SMILES	SUMO HTRF inh	PABP FP inh	PABP1 MLLE inh	ALR inh	Efflux pump inh	eIF4H FP inh
CCN=C1S/C(=C/c2ccc(-c3ccc(F)cc3)o2)C(=O)N1CC	-	-	-	-	-	-
Cc1ccc(-n2nc3c(=O)n(CC(=O)NCc4ccccn4)nc(C)c3c2C)cc1	-	-	-	-	-	-
COc1cccc(C2C(C#N)=C(N)Oc3cc(C)n(Cc4ccco4)c(=O)c32)c1 (stereo not given)	-	83	-	-	-	51
CCOc1ccc(NC(=O)CN(C)C2=NS(=O)(=O)c3ccccc32)cc1	.	.	-	.	.	.
Fc1ccc(-c2ccnc3nc(N4CCOCC4)nn23)cc1	51.9	-	-	.	-	-
CN(C)S(=O)(=O)c1ccc2nc(NC(=O)c3cccs3)sc2c1	-	-	-	86	-	-
COc1ccc(NC(=S)N2CCC3CC2c2cc(-c4ccc5c(c4)OCO5)ccc23)c(OC)c1 (stereo not given)	.	.	-	.	.	.
Cc1nc(SCC(=O)Nc2ccccc2Cl)oc1C	-	-	-	99	-	-
CNc1cncc(-c2ccc(OC)cc2)n1	.	.	-	.	.	.
O=C(COc1cccc(C(F)(F)F)c1)N1CCN(c2ccccc2O)CC1	-	-	-	98	-	-
Cc1ccc(NC(=S)NNC(=O)c2c([N+](=O)[O-])c(C)nn2C)cc1	-	-	-	-	-	-
O=C1CCC(C(=O)Nc2ccccc2N2CCCC2)=NN1	.	.	-	84.7	-	.
CCC(=O)Nc1nnc(/C=C/c2ccc(OC)cc2)s1	-	-	-	-	-	-
Cc1ccccc1NC(=O)COC(=O)c1ccccc1SCC(=O)N1CCCC1	-	-	-	-	-	-
CC(=O)c1c(C(C)=O)c(C)n(-c2cccc3cccnc23)c1C	-	3.8	-	-	-	-
CCCc1cc(=O)[nH]c(SCC(=O)Nc2cc(S(=O)(=O)N3CCCCC3)ccc2C)n1	.	.	-	-	-	.
O=C(CSc1nc(O)c(Cc2ccccc2)c(=O)[nH]1)Nc1nnc(SCc2ccccc2)s1	-	-	36.9	-	-	-
Cc1noc2c1C(c1ccc(N(C)C)cc1)C1=C(CC(C)(C)CC1=O)N2 (stereo not given)	-	-	-	98	-	-
O=C(O)c1cnn(-c2ccccc2)c1-c1ccncc1	-	-	-	-	-	57
COc1ccc(N2CCN(CCN3C(=O)c4ccccc4C3=O)CC2)cc1	-	-	-	-	-	-
O=C(NCc1ccc(Cl)cc1)C1CCCN(S(=O)(=O)c2cnc[nH]2)C1 (stereo not given)	-	-	-	94	-	-
Cc1cc(C)cc(C(=O)OCC(=O)NCc2ccco2)c1	.	.	-	-	-	.
COc1ccc(N2C(=S)NC3N2C(=S)NC3(C)c2ccccc2)cc1 (stereo not given)	-	-	-	98.1	-	-
CN(C(=O)c1cc(-c2cccs2)nn1-c1ccccc1)C1CCS(=O)(=O)C1 (stereo not given)	.	.	-	.	.	.
O=C(O)Cc1ccc(O)c(F)c1	-	-	-	.	-	-
SMILES	SUMO HTRF inh	PABP FP inh	PABP1 MLLE inh	ALR inh	Efflux pump inh	eIF4H FP inh
OCCN(CCO)c1ncnc2c1sc1nc(N3CCOCC3)c3c(c12)CCCC3	-	-	-	-	-	-
O=C1CN(c2ccccc2)C(=S)N1C(=O)c1ccccc1	-	-	-	98	-	-
COCCn1c(-c2ccc3ccccc3c2)nc2c1c(=O)[nH]c(=O)n2CC(C)C	-	-	-	-	-	-
Nc1ccc(Sc2cnn(-c3ccccc3)c(=O)c2Cl)cc1	-	-	-	91.8	-	-
CCCCOc1ccc(C(=O)CCN2CCCCC2)cc1	-	-	-	97.5	-	-
Cc1ccc(CNC(=O)C2CC3Cn4c(nc5ccccc54)C3N2C)o1 (stereo not given)	.	.	-	-	-	.
CN(C)C(=O)CCc1ccc2c3c([nH]c2c1)[C@]1(C)[C@@H](C(=O)N2CCOCC2)C[C@H](CC(=O)NCCCn2ccnc2)C(=O)N1CC3	.	.	-	.	-	.
CCNc1nc(NCC)n2c(SCC(=O)O)nnc2n1	-	-	-	-	-	-
C[n+]1c2n(c3ccccc31)N=C(c1ccc(-c3ccccc3)cc1)CS2	-	-	-	99	-	-
O=C(CSC1=NS(=O)(=O)c2ccccc2N1)Nc1ccc(F)cc1	.	.	-	97	-	.
